Test results: the supplement of paper PMC6555819

Key:
Test in all cases: PBM binding z-score (relative to random genomic background probes); higher = stronger binding; sequences stand for … in GC…GCGATTGACAGCGTAGAATGAAGG
[1] = system: FXR:RXRa (NR concentration 270 nM, RXRa partner concentration 90 nM)
Outline: (§1)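 Ligand-free nuclear receptor dimers were applied to custom Agilent 4×180K protein-binding microarrays whose double-stranded probes carried direct-repeat seeds, single-nucleotide variants, half-site ablations and random human genomic background sequences in 34-nt variable regions. Incubation lasted 1 h. Binding z-scores were computed against the random background probes from regression-normalized fluorescence.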

[2] = system: LXRa:RXRa (NR concentration 270 nM, RXRa partner concentration 90 nM)
Outline: as §1

[3] = system: LXRa homodimer (NR concentration 270 nM)
Outline: as §1

[4] = system: LXRb:RXRa (NR concentration 270 nM, RXRa partner concentration 90 nM)
Outline: as §1

[5] = system: LXRb homodimer (NR concentration 270 nM)
Outline: as §1

[6] = system: PPARa:RXRa (NR concentration 270 nM, RXRa partner concentration 90 nM)
Outline: as §1

[7] = system: PPARg:RXRa (NR concentration 180 nM, RXRa partner concentration 90 nM)
Outline: as §1

[8] = system: PPARg:RXRa 270nM:90nM, anti-RXR (NR concentration 270 nM, RXRa partner concentration 90 nM)
Outline: as §1

[9] = system: PPARg:RXRa 30nM:10nM, anti-RXR (NR concentration 30 nM, RXRa partner concentration 10 nM)
Outline: as §1

[10] = system: PPARg:RXRa 90nM:30nM, anti-RXR (NR concentration 90 nM, RXRa partner concentration 30 nM)
Outline: as §1

[11] = system: PPARg:RXRa DBDmut IVT, anti-RXR (DBD mutation: RXRa K156A/R161A, NR concentration 270 nM, RXRa partner concentration 90 nM)
Outline: as §1

[12] = system: PPARg:RXRa IVT, anti-PPARg (NR concentration 270 nM, RXRa partner concentration 90 nM)
Outline: as §1

[13] = system: PPARg DBDmut:RXRa IVT, anti-PPARg (DBD mutation: PPARg1 K132A/R137A, NR concentration 270 nM, RXRa partner concentration 90 nM)
Outline: as §1

[14] = system: PPARg DBDmut IVT, anti-PPARg (DBD mutation: PPARg1 K132A/R137A, NR concentration 270 nM)
Outline: as §1

[15] = system: PPARg homodimer (NR concentration 180 nM)
Outline: as §1

[16] = system: PXR:RXRa (NR concentration 270 nM, RXRa partner concentration 90 nM)
Outline: as §1

[17] = system: PXR homodimer (NR concentration 270 nM)
Outline: as §1

[18] = system: RARa:RXR (NR concentration 270 nM, RXRa partner concentration 90 nM)
Outline: as §1

[19] = system: RARa homodimer (NR concentration 270 nM)
Outline: as §1

[20] = system: RARb:RXRa (NR concentration 270 nM, RXRa partner concentration 90 nM)
Outline: as §1

Sequence | PBM binding z-score [1] | PBM binding z-score [2] | PBM binding z-score [3] | PBM binding z-score [4] | PBM binding z-score [5] | PBM binding z-score [6] | PBM binding z-score [7] | PBM binding z-score [8] | PBM binding z-score [9] | PBM binding z-score [10] | PBM binding z-score [11] | PBM binding z-score [12] | PBM binding z-score [13] | PBM binding z-score [14] | PBM binding z-score [15] | PBM binding z-score [16] | PBM binding z-score [17] | PBM binding z-score [18] | PBM binding z-score [19] | PBM binding z-score [20]
TCAGACAGGTGAAGATAACTCAGGTACGCAGTCG | 0.856 | 0.897 | 0.162 | 1.04 | -0.112 | 1.39 | 1.09 | 2.31 | 3.92 | 2.92 | 2.79 | 0.984 | 0.555 | 0.567 | 0.861 | 0.46 | 0.241 | 0.891 | 0.4 | 1.1
CCTACTGGGCCAAGGTCATGGATCAGTCAAAGCA | 3.04 | 3.08 | 0.47 | 3.01 | -0.724 | 4.32 | 4.52 | 4.76 | 1.8 | 3.69 | 3.36 | 4.9 | -0.856 | -0.00696 | 0.941 | 3.26 | 0.388 | 3.81 | 0.247 | 3.53
TCATATAGGTAAAAGGTGAACGTCGGTGTGGTAA | 2.13 | 2 | 0.308 | 1.96 | 0.0983 | 5.54 | 9.49 | 8.84 | 8.77 | 9.46 | 5.71 | 5.6 | 1.12 | 1.53 | 1.65 | 1.86 | 0.862 | 2.9 | 1.07 | 2.15
ATCTCTAGGTAACAAGTTCTGTGAAAGAGAGGAC | 0.351 | 0.0214 | 0.142 | 0.0812 | 0.681 | 0.641 | 1.01 | 1.5 | 0.751 | 1.08 | 3.07 | 2.91 | 1.35 | 1.11 | 0.9 | 0.15 | 0.424 | 0.67 | 0.681 | 0.332
GTACCAAGGTGAATAGGTCGTTGCTGAGTAGGCG | 0.799 | 0.799 | -0.43 | 0.493 | -0.623 | 2.23 | 1.21 | 1.71 | -0.00379 | 1.18 | 1.82 | 2.55 | -0.221 | 0.00615 | 0.964 | 0.496 | -0.427 | 1.55 | -0.268 | 1.96
CAAACTAGGTCAAGGTCAATGTCGGTTTGTGCCA | 6.03 | 5 | 3.19 | 4.14 | 1.08 | 5.94 | 9.35 | 7.99 | 6.08 | 8.16 | 8.55 | 8.45 | 5.91 | 4.78 | 4.97 | 4.89 | 2.16 | 4.96 | 2.18 | 5.03
CAAACTAGGGCAAGGTCAAAGTCGGTTTGTGCCA | 5.18 | 4.46 | 2.44 | 3.77 | 0.468 | 5.56 | 7.92 | 6.99 | 4.88 | 7.3 | 7.65 | 7.58 | 2.3 | 3.24 | 3.66 | 4.71 | 1.95 | 4.96 | 2.12 | 4.14
ATATGTAGGTTAAGGGTCAGTCAGGTTGGTTCGC | 3.7 | 3.26 | 1.44 | 3.34 | 0.965 | 6.05 | 11 | 9.37 | 9.35 | 11.6 | 7.48 | 7.77 | 4.77 | 2.22 | 3.78 | 4.14 | 2.03 | 4.53 | 2.65 | 3.51
CCTGCCAGGTCAATGGTCAGCTAAAGCAGCTCGC | 3.36 | 2.51 | -0.047 | 1.96 | -0.196 | 3.48 | 2.59 | 3.44 | 0.524 | 2.57 | 1.49 | 2.41 | -0.936 | -1.59 | 0.763 | 1.6 | -0.223 | 1.96 | -0.54 | 3.66
TCACCAAGGTGAGCTGAGGTCGTTGATCCAACTC | 1.24 | 0.999 | -0.747 | 0.743 | -1.63 | 1.6 | 0.00194 | 1.01 | 0.915 | 0.958 | 1.73 | 1.53 | -0.807 | -0.69 | 0.0757 | 5.13 | -0.0817 | 2.65 | -0.943 | 1.61
ACTATTAGTTGAGACGAGGGGAACCGATAGGTTG | 0.227 | -0.0882 | -0.278 | -0.282 | 0.604 | -0.0604 | 0.569 | -0.00558 | 0.211 | 0.143 | 0.452 | 0.325 | 0.853 | 0.931 | -0.148 | -0.0512 | 0.29 | -0.00202 | 0.237 | 0.18
AGTTAAAGTTCACTAGGTAACGTAAGATTCAGCT | 4.84 | 4.91 | 3.45 | 2.98 | 1.1 | 4.57 | 6.24 | 5.79 | 2.62 | 4.52 | 2.6 | 4.69 | 1.44 | 1.19 | 2.19 | 3.54 | 2.11 | 2.66 | 1.6 | 4.51
TTTGCTAGGTCAGTTGGTCAGCTAACGAGCTGCC | 1.15 | 1.41 | 0.52 | 0.404 | 0.521 | 1.54 | 1.1 | 1.77 | -0.172 | 1.34 | 3.23 | 3.87 | -0.438 | -0.0692 | 0.648 | 0.0416 | -0.599 | 0.42 | -0.935 | 3.31
